Most compounds without a hit are left out; they make up all but 7% or so of the library.
PI5P4Ka inh = PI5P4K alpha (human) kinase inhibition | actives 1.2% (n = 330,000) | max response, % | PI5P4Kalpha enzyme, ADP-Glo luminescence, 60 min; hits give low values | AID 652105; active = max response of -50% or lower; inconclusive = between -30% and -50%; inactive = -30% or higher; note: value at the top dose of about 77 µM; % is set by controls: 0 for no effect and ±100 for the full control effect
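Reactions run in 0.038 M HEPES pH 7.4, 0.28 mM EGTA, 0.1% CHAPS and 5% DMSO, with PI5P4Kalpha, substrate, compound and 5 microM ATP final, one hour at room temperature. Readout is ADP-Glo luminescence.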
JMJD2A Tudor inh = blocks the human JMJD2A Tudor domain. O75164. AlphaScreen JMJD2A-Tudor / H3K4me3 peptide binding. Potency, µM (titrated, usually from 114 µM), without a hit: at the top dose activity change, negative = inhibition, actives largely listed as inhibitors. actives 4.4% (n = 390,000). AID 504339; note: potency is the fitted concentration of half-maximal effect; % is set by controls: 0 for no effect and ±100 for the full control effect; nearly all actives have a fitted effect of over 50% in size
BAZ2B inh = BAZ2B (human) inhibition | AlphaScreen BAZ2B-H3K14Ac peptide displacement | Potency, µM (highest dose often 114 µM), inactives show at the top dose activity change, negative = inhibition, most hits filed as inhibitors | actives 4.4% (n = 360,000) | AID 504333; note: potency is the fitted concentration of half-maximal effect; % is set by controls: 0 for no effect and ±100 for the full control effect; nearly all actives have a fitted effect of over 60% in size
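Complex of BAZ2B and biotin-H3K14Ac (50 nM apiece) forms over 30 min at RT, then faces library compounds up to 110 uM for another 30 min; AlphaScreen beads added, 20 min dark incubation, luminescence read.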
KAT2A inh = GCN5L2 (KAT2A) acetyltransferase inhibition; Q92830; GCN5L2 HAT assay, ThioGlo1 CoA-SH fluorescence; Potency, µM (doses to about 58.9 µM), for inactives: at the highest dose activity change, negative = inhibition, most hits filed as inhibitors; actives 0.21% (n = 390,000); note: potency is the fitted concentration of half-maximal effect; % is set by controls: 0 for no effect and ±100 for the full control effect
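GCN5L2 (20nM final) in 50mM HEPES, 0.1mM EDTA pH 7.5, 0.01% Tween-20 was preincubated 15 min at room temperature with compound, then given ThioGlo1 (50uM), H3(1-25) peptide (75uM) and acetyl-CoA (70uM); CoA-thiol fluorescence (Ex340/Em540) was read at 0 and 20 min.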
PLK1 PBD block = inhibitors of human PLK1 polo-box domain binding. Plk1 PBD binding of FITC phosphopeptide, fluorescence polarization. actives 2.8% (n = 360,000). Potency, µM, without a hit: max response, negative = inhibition, actives largely listed as inhibitors; note: potency is the fitted concentration of half-maximal effect; series mostly up to about 57 µM; % is set by controls: 0 for no effect and ±100 for the full control effect; nearly all actives have a fitted effect of over 65% in size
HP1b binding inh = blocks HP1-beta chromodomain binding to methylated histone tails; Potency, µM (doses to about 114 µM), without a hit: top-dose activity change, negative = inhibition, actives largely listed as inhibitors; P83916; actives 0.56% (n = 390,000); AID 540317; AlphaScreen HP1-beta / biotin-H3K9me3 peptide binding; note: potency is the fitted concentration of half-maximal effect; nearly all actives have a fitted effect of over 70% in size
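Compound inhibition of the preformed complex between 50 nM HP1-beta and 50 nM biotinylated H3K9me3 peptide was read by AlphaScreen. Buffer was PBS pH 7.4 with 0.01% Tween-20. Incubations ran 30 min at room temperature, with 10 ug/mL donor/acceptor beads.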
Starred values were filed as active, the others as inactive; ? = inconclusive; nt = no result given; [ ] = dose if it differs, or a comment. Unless noted, calls come from the whole dose curve; as a rule, active = well fitted curve in the direction sought with a large enough effect; inconclusive = small, poorly fitted or top-dose-only effect, or another doubt; inactive = no such curve, though single readings can be large; an effect the other way counts as inactive or inconclusive.

SMILES | PI5P4Ka inh | JMJD2A Tudor inh | BAZ2B inh | KAT2A inh | PLK1 PBD block | HP1b binding inh
CCOc1ccc(OCCCCNC(C)(C)C)cc1 | 2 | 35µM* | 50µM* | -5% | -15% | -5%
COc1ccc(C(=O)C[n+]2cn(C(F)F)c3ccccc32)c(F)c1 | ? | -7% | nt | -10% | 13µM* | 26%
CCCS(=O)(=O)NC(=O)C1(C)CCN(C(=O)Cc2ccc(OC)c(OC)c2)C1 (stereo not drawn) | 0 | nt | nt | nt | 1% | nt
O=C(c1ccc(N2CCN(C(=O)c3ccc(F)cc3F)CC2)cc1)c1cccc(F)c1 | -1 | 26% | 1% | -12% | 3% | 49%
COc1ccc(Cc2cnc(N)nc2N)cc1OC | nt | nt | nt | -1% | nt | nt
CC1CCc2c(sc(NC(=O)c3nc4ncccn4n3)c2C#N)C1 (stereo not drawn) | -24 | ? | -25% | 0% | 4.7µM* | ?
Cc1cccc(C)c1OCCCCN1CCNCC1 | -4 | 6.3µM* | ? | -8% | -5% | -9%
COc1ccc(-c2nc3ccccc3c(=O)n2Cc2ccccc2)cc1CNc1ccc(NC(C)=O)cc1 | nt | 50µM* | nt | nt | nt | nt
N#Cc1nc(Cc2ccccc2)oc1N1CCN(c2ccccc2)CC1 | nt | 28µM* | 10µM* | -2% | -9% | 14µM*
Cc1ccc(N(C(=O)c2csnn2)C(C(=O)NC(C)(C)C)c2cccs2)cc1 (stereo not drawn) | nt | -14% | 5% | -5% | 0% | 25%
O=C(CSc1nc2ccccc2c(=O)n1CC1CCCO1)NCC1CCCO1 (stereo not drawn) | -3 | -7% | 6% | -1% | -2% | 29%
COc1ccc(NC(=O)Cc2ccc(Cl)cc2)cc1S(=O)(=O)N1CCCCC1 | -4 | -24% | 8% | -12% | -9% | 16%
COc1ccc(S(=O)(=O)Nc2cccc(S(=O)(=O)N3CCCCC3)c2)cc1 | -4 | -23% | nt | 1% | 4% | 0%
Cc1ccc2ncnc(Oc3ncccc3NC(=O)C(C)(C)C)c2c1 | -2 | -14% | 4% | 1% | 3% | -16%
CCC(CC)c1nnc(NC(=O)C2CC(=O)N(C3CCCC3)C2)s1 (stereo not drawn) | -9 | -4% | 3% | -3% | ? | -13%
CCn1c2ccccc2c2cc(NC(=O)CNCC3CCCO3)ccc21 (stereo not drawn) | 4 | -27%[11.4 µM] | 50µM* | -2% | -12% | ?
CCOC(=O)c1c(-c2ccc(C)cc2)csc1NC(=O)CCN1CC(C)OC(C)C1 (stereo not drawn) | 8 | 8.9µM* | 22µM* | -14% | -16% | 35µM*
Cc1ccc(-c2nc3ccccc3c(=O)n2Cc2ccccc2)cc1 | 6 | 4% | 10% | -1% | 7% | 66%
Nc1c(N(CCO)C(=O)C2CCCC2)c(=O)[nH]c(=O)n1Cc1ccccc1 | 7 | -1% | nt | -4% | 2% | 43%
CCCCCCCCCCCCCCCC(=O)C1=C(O)C(CO)OC1=O (stereo not drawn) | nt | nt | nt | 11µM* | nt | nt
C/C=C(\C)C(=O)NCCN1C2=NC[C@H](C)N2C[C@@H]1Cc1ccc(OC)cc1 | -1 | -14% | -6% | 0% | -2% | 38%
Cc1cc(/C=N/n2cnnc2)c(O)c([N+](=O)[O-])c1 | -17 | -7% | ? | -7% | -3% | 4%
CN1C(=O)C(C)(C)c2cc(S(=O)(=O)N3CCCC(C(=O)NCc4ccc(Cl)cc4)C3)ccc21 (stereo not drawn) | -3 | -22% | -3% | -7% | -2% | 29%
O=C(COC(=O)C1CC(=O)N(Cc2ccco2)C1)c1ccc(OC(=O)c2ccco2)cc1 (stereo not drawn) | -63* | 35µM* | 25µM* | ? | ? | ?
Cc1ccc(-c2nn(-c3ccc(F)cc3)cc2C(=O)N2CCN(C3CCS(=O)(=O)C3)CC2)cc1 (stereo not drawn) | -1 | -13% | 12% | 2% | -10% | 34%
SMILES | PI5P4Ka inh | JMJD2A Tudor inh | BAZ2B inh | KAT2A inh | PLK1 PBD block | HP1b binding inh
COc1ccc(N2CCN(CC(=O)NCc3ccc(Cl)cc3)CC2)cc1 | -5 | ? | ? | -1% | 15µM* | -17%
COCCCn1c(=O)/c(=C\c2ccccc2OC(C)C)s/c1=C(/C#N)C(=O)Nc1ccc(C(=O)O)cc1 | 6 | ? | 50µM* | ? | ? | -15%
CC1c2cccc(O)c2C(O)=C2C(=O)[C@]3(O)C(O)=C(C(N)=O)C(=O)C(N(C)C)C3C(O)C21 (stereo partly drawn) | nt | nt | nt | 1% | nt | nt
O=C(O)CCCCCN1C(=O)/C(=C\c2ccc(-c3ccc(Cl)cc3)o2)SC1=S | 2 | 32µM* | ? | -8% | -15% | 40µM*
CC(=O)Nc1cc(O)c2nonc2c1O | nt | 25µM* | nt | nt | nt | ?
CCN(CC)C(=O)c1nc[nH]c1C(=O)N(CC)CC | 9 | -21% | 11% | -4% | 4% | 31%
CC(C)(C)c1ccc(C2CC2C(=O)N/N=C\c2ccc[nH]2)cc1 (stereo not drawn) | 8 | 56µM* | ? | -5% | -1% | ?
COC(=O)[C@@]12CCCCN1[C@H](c1ccc(-c3ccc(F)cc3)cc1)[C@H]1C(=O)N(C)C(=O)[C@H]12 | 21 | -13% | nt | -1% | 6% | 27%
Cc1cc(NC(=O)CSc2ncc(CO)n2Cc2ccc(F)cc2)no1 | 8 | -16% | -16% | -7% | -11% | 32%
COc1cccc(-c2cnc3c(NC=O)cc(-c4ccc(O)c(OC)c4)cn23)c1 | -65* | nt | nt | nt | -26% | nt
COc1ccc(CNc2ncnc3ccc(-c4ccoc4)cc23)c(OC)c1 | nt | nt | nt | -19% | nt | nt
O=C(Nc1ccccc1N1CCN(c2ccccc2)CC1)c1ccccc1 | 0 | -20% | -34% | -5% | -1% | 7%
Cc1cccc(NC(=O)c2cc(S(=O)(=O)N3CCc4ccccc43)ccc2F)c1C | nt | -13% | 7% | 3% | nt | 5%
CCOc1ccccc1C=NNC(=O)C(=O)NN=Cc1ccccc1OCC | -3 | -10% | nt | nt | -15% | 30%
O=C(Nc1nc(-c2ccccc2)cs1)c1ccco1 | 3 | -16% | 10% | -6% | -6% | 26%
Cc1ccc(NC(=O)CN(C)CC(=O)Nc2cccc(F)c2)cc1S(=O)(=O)N1CCCCCC1 | 17 | 18µM* | 50µM* | -11% | -2% | ?
COc1cc([N+](=O)[O-])ccc1NC(=S)NC(=O)CC(C)(C)C | -1 | -30% | -23% | 1% | 27µM* | ?
COc1ccccc1N1N=C(c2ccc([N+](=O)[O-])cc2)CC1c1ccccc1 (stereo not drawn) | 9 | 32µM* | 11µM* | -7% | 15% | ?
CCC(C)[C@H]1CNCCN1CC1(c2ccccc2)CC1 (stereo partly drawn) | -3 | -22% | 10% | -1% | -2% | 38%
CN=C1S/C(=C\c2ccc(Cl)cc2)C(=O)N1C | 0 | 4% | -8% | -5% | 1% | 40%
CSc1ccc(C=NNc2ccc(S(=O)(=O)Nc3ccccc3C(=O)O)cc2[N+](=O)[O-])cc1 | -53* | 20µM* | nt | ? | ? | 20µM*

Assay outcomes deposited in PubChem BioAssay by National Center for Advancing Translational Sciences (NCATS).
